Experimental data taken from PubChem BioAssay AID588413 (Sanford-Burnham Center for Chemical Genomics, 2011).
Where “and” joins values, the source holds several entries; their conditions need not be identical. Equal values may be shown once. The whole screen tested about 340,000 compounds, of which about 2,500 (0.74%) were called active. This excerpt belongs to a sample that is enriched for actives. A number with no mark means an inactive call.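 Rule for the calls: active = inhibition above about 55% (limit read from the data); inactive = the rest.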

test: Gli-Sufu pathway antagonists, primary screen, luciferase luminescence, Sufu-KO-LIGHT cells, uHTS (AID 588413); details: Sufu-KO-LIGHT fibroblasts, Gli luciferase reporter luminescence; at 5 µM; stronger effect = higher value;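 note: 0% = DMSO-treated cells and 100% = wells with medium but no cells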

SMILES	inhibition
CCOC(=O)c1ccc(S(=O)(=O)N(CCO)Cc2cc3cc(OC)c(OC)cc3[nH]c2=O)cc1	1.66%
CC(=O)Nc1cccc(OCC(=O)/C=C2\N(C)c3ccccc3C2(C)C)c1	56.5% (active)
Cc1cccc(C)c1NC(=S)N1CCCCCC1	3.64%
Cc1ccc(NC(=O)CN(C)CC(=O)Nc2cccc(F)c2)cc1[N+](=O)[O-]	67.2% (active)
CCC(=O)N1CCc2cc(Br)c(S(=O)(=O)NCCN3CCCCC3CC)cc21 (stereo unspecified)	-20.7%
Cc1ccc(OCCNC(=O)CN2C(=O)NC3(CCCC3)C2=O)cc1	-5.27%
Cc1ccc(N2C(=O)C3C4C=CC(CC4)C3C2=O)cc1Cl (stereo unspecified)	6.68%
Cc1ccc(C(=O)Nc2sc(Cc3ccc4c(c3)OCO4)c(C)c2C(N)=O)cc1	-1.06%
COc1ccc(CNc2c(CO)cnc3c2cnn3C)cc1	25.4%
CN(C)S(=O)(=O)c1ccc(Cl)c(NC(=O)COC(=O)CC(NC(N)=O)c2ccc(Cl)cc2)c1 (stereo unspecified)	-2.2%
CCCOc1ccc(Cc2c(Cl)nc(SC)nc2NC)cc1	57.3% (active)
CC(=O)N1c2ccc(S(=O)(=O)N3CCCC(C(=O)Nc4cccc(Cl)c4)C3)cc2CC1C (stereo unspecified)	-0.91%
Cc1ccc(-n2c(SCC(=O)N/N=C/C=C/c3ccccc3[N+](=O)[O-])nc3ccccc3c2=O)cc1	14.2%
CC(C)c1ccc(C2C(C#N)=C(N)Oc3c2oc(CO)cc3=O)cc1 (stereo unspecified)	-0.24%
CNCC(O)CN1CCN(c2ccccc2OC)CC1 (stereo unspecified)	2.51%
CC(C)OC(=O)c1ccc(NCc2cc(O)ccc2O)cc1Cl	-6.82%
CC(C)(C)OC(=O)N(Cc1ccccc1)Cc1ccc(OCc2cccc(NC(=O)c3ccccc3)c2)cc1	1.99%
C=CCOc1nc2c(c(=O)n(C)c(=O)n2C)n1Cc1ccc(Cl)cc1Cl	62% (active)
Cc1ccc2c(c1)N(CC(=O)NCCc1ccc(Cl)cc1)C(=O)c1cccnc1O2	-9.76%
CC(=NNC(=S)N1CCCCCC1)c1ccccn1	63.6% (active)
CCS(=O)(=O)N1CCCC(C(=O)NCCCN(C)Cc2ccccc2)C1 (stereo unspecified)	9.61%
CN(C)c1ccc(CSc2ccccc2)cc1	-50.9%
CC(C)NC(=O)C(=O)NCCN1CCN(S(=O)(=O)c2ccc(Cl)cc2)CC1	-1.75%

SMILES	inhibition
Cc1ccc(C(=O)C[n+]2cc(-c3ccccc3)n3c2CCCCC3)cc1	67.1% (active) and 72.5% (active)
Cc1ccc(S(=O)(=O)N2C[C@@H]3CCCC[C@@H]3[C@@H](C)[C@H]2c2cn(Cc3ccccc3)c3ccc(F)cc23)cc1	72.8% (active)
CCCN(CCC)C(=O)C1c2ccccc2Oc2ccccc21	-1.09%
Cc1c(C(=O)NCC(c2ccco2)N2CCCC2)oc2ccc(Cl)cc12 (stereo unspecified)	16.9%
O=[N+]([O-])c1ccc(C=NN=Cc2ccc([N+](=O)[O-])cc2)cc1	-0.85%
CC1CCCN(C(=O)Cn2c(=O)oc3ccccc32)C1 (stereo unspecified)	1.13%
CN(O)C(=S)c1ccccc1	82.7% (active)
O=C(CCN1CCCO1)N1CCCC(N2CCN(c3cccc(C(F)(F)F)c3)CC2)C1 (stereo unspecified)	8.15%
O=C(O)CCCn1c(=O)c2cccn2c2ccc(F)cc21	4.96%
O=C1CCCCN1CCCC(=O)N1CCCC(Nc2ccc(F)cc2)C1 (stereo unspecified)	45.4%
O=C(CSCc1ccccc1)N1CCc2ccccc21	-87.8%
Cc1ccc(NC(=O)C(C)Sc2nnc(C3CC3)n2C2CC2)cc1S(=O)(=O)N1CCOCC1 (stereo unspecified)	4.31%
Cc1ccc(Cl)cc1-c1ccc(/C=N/n2cnnc2)o1	20.2%
CC(=O)N1CCCc2cc(S(=O)(=O)N3CCCC(C(=O)N4CCN(c5cccc(Cl)c5)CC4)C3)ccc21 (stereo unspecified)	64.5% (active)
COc1ccc2sc(-c3ccc(N(C)C)cc3)c(C#CCO)c2c1	-3.68%
CCC1CCCCN1C(=O)CSc1nc2c(c(=O)n1C)SC(C)C2 (stereo unspecified)	1.3%
CCc1nc2sc3c(Cl)ncnc3c2c2c1CCCC2	-1.03%
Cc1cc(C(=O)CSc2nc(N)cc(=O)[nH]2)c(C)n1CCc1ccc(Cl)cc1	0.27%
CCOc1ccc(-n2c(O)c(/C=N/c3ccnn3Cc3ccncc3)c3ccccc3c2=O)cc1	62.7% (active)
CNc1ccc(SC#N)cc1	60.3% (active)
O=S(=O)(Cc1ccc(Cl)cc1Cl)c1ccc(Cl)cc1	-10.2%
CCc1ccc(C(=O)C(C)OC(=O)CN2C(=O)NC3(CCCC3)C2=O)cc1 (stereo unspecified)	-24.9%
Cc1ccc(C(=O)NC(=S)NCCN2CCOCC2)cc1	-9.17%

SMILES	inhibition
O=C(C[C@H]1C/C=C\C[C@@H](NC(=O)OCC2c3ccccc3-c3ccccc32)C(=O)O[C@@H](c2ccccc2)CNC1=O)N[C@H](CO)Cc1ccccc1	60.2% (active)
CCC1CCCCN1CCCNC(=O)Cn1nc(-c2ccccc2)ccc1=O (stereo unspecified)	57% (active)
COc1ccccc1N1CCN(C(=O)c2cc(=O)c3cc(C)ccc3o2)CC1	7.53%
COc1ccccc1CN1CCN(C(c2ccccc2)c2ccccc2)CC1	25.4%
CCc1ccc[n+](-c2nc([O-])sc2C=O)c1	6.64%
c1ccc(-n2nnnc2NC2CCCCCC2)cc1	8.53%
CC1CCCN(C(=O)CN2C(=O)c3ccccc3S2(=O)=O)C1 (stereo unspecified)	6.76%
CC(C)CC(=O)NC(=S)NNC(=O)c1cccc([N+](=O)[O-])c1	-4.7%
CNC(=O)c1ccsc1NC(=O)c1ccc(S(=O)(=O)N2CCc3ccccc32)cc1	5.3%
COCCCNC(=S)N1CCCC(c2nc3cc(C)c(C)cc3[nH]2)C1 (stereo unspecified)	15.7%
CCN(CC)S(=O)(=O)c1ccc(N(C)Cc2cccc(OC)c2OC)nc1	1.8%
C/C=C/c1ccc(OCC(=O)OCC(=O)Nc2c(C)nn(-c3ccccc3)c2C)c(OC)c1	-14.7%
O=C(CNS(=O)(=O)c1ccc(Br)s1)N1CCN(C(=O)c2ccco2)CC1	-4.48%
COc1ccccc1N1CCN(Cc2cc(OC)c3c(c2)OCO3)CC1	60.1% (active)
COc1ccc(CS(=O)/C(Cl)=C(/Cl)C(=O)Nc2ccc(OC)nc2)cc1 (stereo unspecified)	68.1% (active)
CCOC(=O)CCNC(=O)N1CCCC(C(=O)c2ccccc2SC)C1 (stereo unspecified)	4.81%
CC(OC(=O)c1ccc([N+](=O)[O-])cc1)C(=O)NCC1CCCCC1 (stereo unspecified)	6.02%
Brc1ccc2nc(N3CCCC3)sc2c1	-88.5%
COc1ccc(NC(=O)NNC(=O)COc2cc(C)c(Cl)c(C)c2)c(OC)c1	-3.14%
COc1cc2ccccc2cc1C(=O)N1CCOCC1	-5.57%
COc1ccccc1C(CNC(=O)c1cccc(NS(=O)(=O)c2ccc(Br)cc2)c1)N(C)C (stereo unspecified)	4.43%
CC(=O)c1cc2c(cc1NC(=O)CN1CCCCCC1)OCO2	-2.2%
COc1ccccc1N1CCN(Cc2ccc(OC)c3ccccc23)CC1	10.6%

SMILES	inhibition
CC(=O)N1CCCc2cc(S(=O)(=O)N3CCCC(C(=O)NCc4ccc(Cl)cc4)C3)ccc21 (stereo unspecified)	27%
CCCCn1c(SCC(=O)N2CCC(C(=O)OCC)CC2)nc2cc(S(N)(=O)=O)ccc21	6.66%
NS(=O)(=O)c1ccc(CCNC(=O)CCCn2c(SCC(=O)N3CCCC3)nc3ccsc3c2=O)cc1	79.4% (active)
CC1(C)CC(N2CCN(C(c3ccccc3)c3ccccc3)CC2)=CC(=[N+]2CCCCC2)C1	89.2% (active)
C=CC(=O)Nc1ccc(Nc2ccnc(Nc3ccc(N4CCN(C)CC4)cc3)n2)cc1	21.8%
C=CCNC(=O)COc1coc(CN2CCN(Cc3ccccc3)CC2)cc1=O	3.43%
Cc1ccc(CN(CC(=O)NC2CCCCC2)C(=O)c2csnn2)cc1	-19.5%
COc1cccc2cc(C(=O)N3CCN(C(=O)c4ccccc4)CC3)c(=O)oc12	0.62%
COc1ccccc1CCNC(=O)C(=O)NCCC1CCCCN1S(=O)(=O)c1cccs1 (stereo unspecified)	55.6% (active)
c1ccc2c(c1)CSc1sccc1C2=C1CCNCC1	28.4%
CC(=O)c1ccc(NC(=O)Cn2c(=O)oc3ccccc32)cc1	11.6%
COc1cccc(CC(=NO)c2cccc(OC)c2)c1	-2.96%
CC(=O)c1cc(-c2ccccc2)n(CCC(=O)NC2CCCCCC2)c1C	1.89%
Cc1cc(=O)oc2cc(OCC(=O)N3CCN(c4ccc(F)cc4)CC3)c(Cl)cc12	6.77%
Cc1ccc(C(=O)NCC(=O)O)s1	-7.96%
COc1ccc(OC)c(/C=N/NC(=O)CSc2nnc(C)n2-c2ccccc2)c1	-2.67%
Cc1ccc(S(=O)(=O)c2cc3c(=O)n4cccc(C)c4nc3n(CCc3ccccc3)c2=N)cc1C	1.35%
CCOC(=O)C1CCCN(CCSc2ccc(C)cc2)C1 (stereo unspecified)	21.1%
O=C(NN=Cc1ccc([N+](=O)[O-])cc1)C1CC1	-2.46%
Clc1cc(-c2ccc(/C=N/n3cnnc3)o2)ccc1Br	3.67%
O=C1Cc2ccccc2Sc2ccc(Cl)cc21	3%
Cc1ccc(NC(=O)c2ccc(CSc3ncnc4nc[nH]c34)cc2)c(C)c1	-3.19%
